This note sets out measurements from ChEMBL document CHEMBL1157539, “Thousands of chemical starting points for antimalarial lead identification” (Nature, 2010).

Structures are written as SMILES.

For the test, the system named is Plasmodium falciparum. In words: GSK_TCMDC: Inhibition of Plasmodium falciparum Dd2 in whole red blood cells, using parasite LDH activity as an index of growth. Test compounds present at 2uM. Type of test: functional.
Regarding `CCOC(=O)c1nc(-c2ccc(-c3ccccc3)cc2)[nH]c1N.Cl`, the Inhibition turned out to be 2%.

`COc1ccc(C2CC(=O)C3=C(C2)NC(C)=C(C(=O)OC2CCCC2)C3c2cccc(O)c2)cc1` (stereo not given): the Inhibition is given as 83%.

The compound `CCOC(=O)[C@H](Cc1cc([N+](=O)[O-])c(Oc2ccc(OC)c(Cc3ccc(OC)c(C(C)C)c3)c2)c([N+](=O)[O-])c1)NC(=O)C(F)(F)F` yielded an Inhibition of 0%.

Turning to `COc1cc(C2=NN(S(=O)(=O)c3c(C)cc(C)cc3C)CCCC2)ccc1Cl`, the Inhibition is 76%.

As for `Br.Oc1ccc(CNCCCCCCNCCc2ccc(Cl)cc2)cc1O`, the Inhibition is 7%.

For `COc1cc(C=NNc2ccnc3cc(Cl)ccc23)ccc1O`, the Inhibition was found to be 100%.

In the case of `Cc1nc2ccccn2c1C1(O)C(=O)Nc2c(Cl)cc(Cl)cc21` (stereo not given), the Inhibition is 62%.

As for `COc1ccc2ncc(Cl)c(N3CCC(CCNCc4ccc5c(n4)NC(=O)CS5)CC3)c2c1.Cl`, the Inhibition is on record as 82%.

In turn, `N#Cc1ccc(-c2ccc(C(=O)NC3CCN(CCN4CCc5c(cccc5C(F)(F)F)C4)CC3)cc2)cc1` yielded an Inhibition of 51%.

The compound `CN1CCN(c2cc3c(cc2Cl)CCN3C(=O)Cc2ccc(Cl)c(NC(=O)Nc3cccc([N+](=O)[O-])c3)c2)CC1` gave an Inhibition of 51%.

For `N#CCCN1CCN(Cc2ccc(-c3ccc(-c4nc5cc(F)ccc5[nH]4)s3)cc2)CC1.O=C(O)C(F)(F)F`, the Inhibition came to 38%.

`CC(C)(C)c1ccc(NC(=O)c2ccc(CN3CCCN(Cc4cccc(C#N)c4)CC3)cc2)cc1.O=C(O)C(F)(F)F` yielded an Inhibition of 12%.

For the compound `CNCc1cccc2nc(-c3ccc(Cc4cc(Cl)ccc4OCC(C)C)o3)[nH]c12.Cl`, the Inhibition is 23%.

The compound `Cc1nc2nc(N)nc(N)c2c(C)c1Cc1cccs1.Cl` came in with an Inhibition of 2%.

The compound `Cl.c1cc2[nH]c(CCCCCc3nc4cc(C5=N[C@@H]6CCCC[C@@H]6N5)ccc4[nH]3)nc2cc1C1=N[C@@H]2CCCC[C@@H]2N1` gave an Inhibition of 98%.

For `CN(C)CCN(C)Cc1ccc(-c2ccc3c(Nc4ccc(Cl)cc4F)ccnc3c2)o1`, the Inhibition worked out at 76%.

Turning to `COc1ccc(S(=O)(=O)N2CCCc3ccc(Br)cc32)cc1N1CCN(C(=O)C(Cl)(Cl)Cl)CC1`, the Inhibition came to 93%.

On to `Cn1c(Nc2cc(C(C)(C)C)on2)nc2cc(Nc3ccnc(Nc4cccc(S(=O)(=O)N5CCOCC5)c4)n3)ccc21`, for which the Inhibition is recorded as 96%.

`CC[C@H](N/C(=N\c1ccc(-c2ccccc2)cc1)Nc1ccc(C#N)cc1O)c1ccccc1` registered an Inhibition of 97%.

The compound `O=C(Nc1ccc(OC2CCN(Cc3ccc(F)cc3)C2)c(Cl)c1)c1cccs1.O=C(O)C(F)(F)F` (stereo not given) displayed an Inhibition of 97%.

In the case of `CN1CCN(CCCN(Cc2csc(-c3ccc(CNCc4ccccc4)cc3)n2)C(=O)Nc2cc(Cl)cc(Cl)c2)CC1.O=C(O)C(F)(F)F`, the Inhibition was 45%.

Take `CCN(CC)CCN(Cc1ccc(-c2ccc(C(F)(F)F)cc2)cc1)C(=O)Cn1c(CCc2ccc(F)c(C#N)c2)nc(=O)c2ccccc21.O=C(O)C(O)C(O)C(=O)O`: the Inhibition is recorded as 55%.

Compound `Oc1ccc(-c2nc3c4cc(I)ccc4c4ccc(I)cc4c3[nH]2)cc1` had an Inhibition of 51%.

Turning to `CNCc1cccc2nc(-c3csc(Cc4cc(Cl)ccc4OCC(C)C)n3)[nH]c12`, the Inhibition was 33%.

Compound `Cc1ccc(N2C(N)=NC(N)=NC2(C)C)cc1Cl.Cl` gave an Inhibition of 77%.

In the case of `Cl.N#Cc1ccc2c(c1)CCN(CCC1CCC(Nc3ncnc4ccccc34)CC1)C2` (stereo not given), the Inhibition is given as 96%.

`Cc1noc(C)c1-c1cccc(CNCc2cccc(-c3ccc(-c4nc5cccc(C)c5[nH]4)cc3)c2)c1.O=C(O)C(F)(F)F`: the Inhibition is listed as 69%.

Compound `COc1ccc(-c2ccc(NC(=O)c3ccc(C#N)cc3)cc2)cc1CNC(C)C.O=C(O)C(F)(F)F` displayed an Inhibition of 38%.

The compound `COc1cc(-c2nc3ccc(N4CCN(C)CC4)cc3[nH]2)cc(OC)c1OC` returned an Inhibition of 15%.

`Cl.N=C(Cc1ccc(Cl)cc1)NCCN1CCCCCC1` displayed an Inhibition of 94%.

As for `CC(C)CN(c1nc(C(=O)NNC(=O)[C@H](CC2CC2)NC(=O)c2cc3cc(OCCN4CCCCC4)ccc3o2)cs1)C1CC1`, the Inhibition amounted to 98%.

Consider `Cc1ccc(OC2CCN(c3ccc(C(=O)NC4CC4)cn3)CC2)cc1`, for which the Inhibition was 75%.

With `CCC(=O)OC(CCN(CC)CC)(c1ccccc1)c1ccccc1`, the Inhibition came to 6%.

Regarding `O=C(Cc1c[nH]cn1)Nc1cccc(-c2ccc(-c3nc4ccccc4[nH]3)cc2)c1`, the Inhibition was 72%.

The compound `CS(=O)(=O)c1ccc(CNCc2cccc(-c3ccc(-c4nc5cc(C(F)(F)F)ccc5[nH]4)cc3)c2)cc1.O=C(O)C(F)(F)F` returned an Inhibition of 96%.

In the case of `CN(C)CCOc1cc(NC(=O)Nc2ccc(-c3ccncc3)c(C(F)(F)F)c2)ccc1Cl`, the Inhibition was 79%.

Compound `CNCCNCc1cccc(-c2ccc(-c3nc4cccc(C)c4[nH]3)cc2)c1.O=C(O)C(F)(F)F` showed an Inhibition of 21%.

Compound `COc1ccc2ncc(F)c(CCN3CCC(NCc4cnc5c(c4)NC(=O)CS5)CC3)c2c1.Cl` registered an Inhibition of 16%.

Consider `CCc1sc(-c2cc(Cl)ccc2OC)nc1C(=O)NCCN1CCCCC1.O=C(O)C(F)(F)F`, for which the Inhibition stood at 28%.

Compound `CN(C)CCCNc1ccnc2cc(Cl)ccc12` showed an Inhibition of 100%.

As usually defined, the Inhibition is the change of the read-out against control, counted positive when it falls.
